40 compounds from PubChem BioAssay can be followed below.

For part of these data: Entries with a potency or affinity are not part of this list.

The target of the first experiment is Cell division control protein 42 homolog (Homo sapiens) (UniProt P60953). Briefly: wildtype Cdc42 GTP-binding inhibitors, dose response, biochemical, multiplex bead flow cytometry, Bodipy-FL-GTP (AID 1334). To be noted: bead-based flow cytometry, Bodipy-FL-GTP binding to GST-Cdc42; at 100 µM (top of the series) unless noted. On the technique in general: A flow cytometer gives signals particle by particle.
Chain of Cell division control protein 42 homolog (Homo sapiens) (P60953 whole entry, looked up): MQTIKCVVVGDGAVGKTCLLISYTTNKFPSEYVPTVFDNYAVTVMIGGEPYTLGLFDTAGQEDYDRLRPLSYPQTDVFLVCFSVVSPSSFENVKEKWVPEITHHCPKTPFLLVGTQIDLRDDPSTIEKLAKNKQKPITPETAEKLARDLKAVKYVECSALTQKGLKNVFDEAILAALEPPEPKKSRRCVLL
`CCN(CC)S(=O)(=O)c1ccc2c(c1)c(=O)c(C(=O)N1CCc3ccccc3C1)cn2C`: the fluorescence, percent of control (lower = inhibition) was determined as 96.7%. Compound `CCOC(=O)C1=NN(c2ccc(C)cc2)CC1C(=O)OC` (centres undefined) returned a fluorescence, percent of control (lower = inhibition) of 41.5%. As for `O=C(NC1CCCCC1)C(c1ccco1)N(Cc1ccco1)C(=O)c1ccco1` (centres undefined), the fluorescence, percent of control (lower = inhibition) is 90.7%. As to `C=C(C)COc1ccc(-c2n[nH]c(C)c2-c2ccc(Br)cc2)c(O)c1`, the fluorescence, percent of control (lower = inhibition) stood at 32.9%. Compound `O=S(=O)(Cc1ccccc1)c1ccccc1-c1nnc(-c2ccccc2)o1` gave a fluorescence, percent of control (lower = inhibition) of 89.9%. In the case of `CCOC(=O)Cn1nnnc1CN(Cc1cccs1)Cc1cc2cc(C)ccc2[nH]c1=O`, the fluorescence, percent of control (lower = inhibition) was 98.4%. In turn, `CC(=O)Nc1ccc(NC(=O)CCn2nnc3ccccc32)cc1` registered a fluorescence, percent of control (lower = inhibition) of 35.7%. `COc1ccc(CNc2nc3ccccc3n2Cc2ccc(C)cc2)cc1OC` gave a fluorescence, percent of control (lower = inhibition) of 73%. `O=C(O)c1ccccc1C(=O)OCc1ccc(F)cc1F` had a fluorescence, percent of control (lower = inhibition) of 89.8%. In turn, `COc1ccc2oc(COc3ccccc3)c(C(=O)O)c2c1` came in with a fluorescence, percent of control (lower = inhibition) of 59.6%.

As for `CCOc1ccc(-n2c(-c3ccco3)n[nH]c2=S)cc1`, the fluorescence, percent of control (lower = inhibition) came out at 56.1%. The same measure, in the same setting: with `OC(c1ccc(OCc2ccccc2)cc1)c1nnc(-c2ccccc2)o1` (centres undefined) the figure was 92.3%; with `COc1ccc(-c2c3c(nc4sc5c(=O)[nH]c(C)nc5c24)CCC3)cc1`, 38.2%.

As for `O=C(COc1ccccc1-c1ccccc1)N/N=C/c1ccncc1`, the fluorescence, percent of control (lower = inhibition) is 33.3%.

In a further experiment the target is GTPase HRas (Homo sapiens) (UniProt P01112). Briefly: inhibitors of GTP binding to wildtype Ras, dose response, biochemical, multiplex bead flow cytometry (AID 1335). Particulars: bead-based flow cytometry, Bodipy-GTP binding to GST-Ras; at 100 µM (top of the series) unless noted.
Chain of GTPase HRas (Homo sapiens) (P01112 whole entry, looked up): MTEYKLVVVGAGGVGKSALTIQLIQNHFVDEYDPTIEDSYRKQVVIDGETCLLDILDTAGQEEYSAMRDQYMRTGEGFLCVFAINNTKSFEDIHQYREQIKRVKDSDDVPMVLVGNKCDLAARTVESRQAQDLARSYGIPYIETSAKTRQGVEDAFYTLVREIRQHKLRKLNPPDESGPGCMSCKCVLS
On to `CCOc1cc(/C=N/NC(=O)CSc2cccc3cccnc23)ccc1O`, for which the GTP binding, percent of control turned out to be 78.2%. In the case of `CCCCNc1nc(=S)[nH]c2cc(OC)c(OC)cc12`, the GTP binding, percent of control is 47.8%. For the compound `CSc1nc2ccc(NC(=O)C3CC(=O)N(Cc4ccco4)C3)cc2s1` (centres undefined), the GTP binding, percent of control came out at 75.3%. On to `CN1CCN(c2ccccc2NC(=O)c2ccc(-c3cccc([N+](=O)[O-])c3)o2)CC1`, for which the GTP binding, percent of control came to 93.9%.

`COc1ccc(CNc2nc3c(c(=O)n(Cc4ccc(Cl)cc4)c(=O)n3C)n2C)cc1`: the GTP binding, percent of control is 80.3%. As for `Cc1ccc(-c2noc(CN3C(C)CCCC3C)n2)cc1` (centres undefined), the GTP binding, percent of control was found to be 62.9%. In turn, `O=C(COc1ccccc1/C=C\c1[nH]c(=O)[nH]c(=O)c1[N+](=O)[O-])Nc1ccccc1` registered a GTP binding, percent of control of 77.1%. In turn, `Oc1ccc(C2=Nn3c(nnc3-c3ccco3)SC2)cc1O` returned a GTP binding, percent of control of 35.2%. `Cc1ccc(OCc2ccc(C(=O)O)o2)cc1C` had a GTP binding, percent of control of 90.6%.

Turning to `C=CCn1c(-c2csc(-c3ccc(Cl)cc3)n2)n[nH]c1=S`, the GTP binding, percent of control is 89.3%. For `O=C(O)COc1ccccc1/C=N/Nc1ccc(S(=O)(=O)Nc2ccc(Cl)cc2)cc1[N+](=O)[O-]`, the GTP binding, percent of control stood at 79.9%. For `O=C1c2ccccc2C(=O)N1CCCCN(C(=O)c1cc2ccccc2oc1=O)c1ccc(Cl)cc1`, the GTP binding, percent of control amounted to 60.9%. `Cn1c(SCC(=O)Nc2cc(C(C)(C)C)nn2-c2ccccc2)nc2ccccc21` yielded a GTP binding, percent of control of 64.7%. Take `CCCCCCNc1cc2n(c(=O)n1)CCc1cc(OC)c(OC)cc1-2`: the GTP binding, percent of control was 104%. With `Nc1c([N+](=O)[O-])cc(-c2cnc[nH]2)cc1[N+](=O)[O-]`, the GTP binding, percent of control amounted to 81.1%. Compound `CC(=O)Oc1cccc(C#CC(=O)c2ccc([N+](=O)[O-])cc2)c1` returned a GTP binding, percent of control of 173%.

`CCc1nnc(NC(=O)CCC(=O)N2CCN(c3ccccn3)CC2)s1`: the GTP binding, percent of control was determined as 163%. In turn, `CC(=O)OC(C(=O)NC1CCCCC1)c1ccc(Cl)cc1` (centres undefined) showed a GTP binding, percent of control of 82.1%.

Consider `CCN1C(=O)/C(=C/C=C2/Sc3ccc4ccccc4c3N2CCO)SC1=S`, for which the GTP binding, percent of control came to 59.2%. `CCN1CCN(c2nc3c(c(=O)n(C)c(=O)n3C)n2Cc2cccc3ccccc23)CC1`: the GTP binding, percent of control is 92.2%. With `O=C(O)c1cc2ccccc2nc1OCCc1ccccc1`, the GTP binding, percent of control was determined as 222%. In turn, `C=CCc1ccccc1OCc1cccc(C(=O)O)c1` yielded a GTP binding, percent of control of 99.3%.

`O=[N+]([O-])c1ccc(/C=C/C2=NN(c3ccccc3)C(c3ccco3)C2)cc1` (centres undefined): the GTP binding, percent of control came out at 132%.

As to `N=c1oc2ccc3ccccc3c2cc1-c1nc(-c2ccccc2)cs1`, the GTP binding, percent of control came to 75%. The same measure, in the same setting: the result for `N#CC(C#N)=C(Nc1ccc(F)cc1)SCc1cccc(Br)c1` reads 61.7%.

As for `N#C/C(=C\c1ccc(-c2ccc(C(=O)O)cc2)o1)c1nc2ccccc2[nH]1`, the GTP binding, percent of control was found to be 221%. Compound `CCN(CC)S(=O)(=O)c1ccc2c(c1)c(=O)c(C(=O)N1CCc3ccccc3C1)cn2C` yielded a GTP binding, percent of control of 172%.

`CCOC(=O)C1=NN(c2ccc(C)cc2)CC1C(=O)OC` (centres undefined) registered a GTP binding, percent of control of 86.3%. Compound `O=C(NC1CCCCC1)C(c1ccco1)N(Cc1ccco1)C(=O)c1ccco1` (centres undefined) yielded a GTP binding, percent of control of 174%. `C=C(C)COc1ccc(-c2n[nH]c(C)c2-c2ccc(Br)cc2)c(O)c1` registered a GTP binding, percent of control of 78.5%. `O=S(=O)(Cc1ccccc1)c1ccccc1-c1nnc(-c2ccccc2)o1` gave a GTP binding, percent of control of 166%. Regarding `CCOC(=O)Cn1nnnc1CN(Cc1cccs1)Cc1cc2cc(C)ccc2[nH]c1=O`, the GTP binding, percent of control is 178%. The compound `CC(=O)Nc1ccc(NC(=O)CCn2nnc3ccccc32)cc1` displayed a GTP binding, percent of control of 81.1%. Compound `COc1ccc(CNc2nc3ccccc3n2Cc2ccc(C)cc2)cc1OC` registered a GTP binding, percent of control of 73.9%. `O=C(O)c1ccccc1C(=O)OCc1ccc(F)cc1F` returned a GTP binding, percent of control of 106%. Compound `COc1ccc2oc(COc3ccccc3)c(C(=O)O)c2c1` had a GTP binding, percent of control of 87.3%. `CCOc1ccc(-n2c(-c3ccco3)n[nH]c2=S)cc1` yielded a GTP binding, percent of control of 112%. Compound `OC(c1ccc(OCc2ccccc2)cc1)c1nnc(-c2ccccc2)o1` (centres undefined) returned a GTP binding, percent of control of 177%. In turn, `COc1ccc(-c2c3c(nc4sc5c(=O)[nH]c(C)nc5c24)CCC3)cc1` displayed a GTP binding, percent of control of 49.1%. As to `O=C(COc1ccccc1-c1ccccc1)N/N=C/c1ccncc1`, the GTP binding, percent of control worked out at 77.4%.
